# Hits are enriched below; roughly 20% of the tested compounds scored in any of these assays.
# Pf growth 48h: P. falciparum growth inhibition at 48 hours (one generation) | Potency, µM (doses to about 28.7 µM), without a hit: top-dose activity change, negative = inhibition, most hits filed as inhibitors | AID 504832 | P. falciparum luciferase growth in erythrocytes, 48 h | 310,000 compounds, 5.9% hits; note: potency is the fitted concentration of half-maximal effect; % is set by controls: 0 for no effect and ±100 for the full control effect
#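 A one-generation exposure of luciferase-tagged malaria parasites in RPMI 1640/Albumax erythrocyte culture, 37 C and 5% CO2. Inhibition is inferred from decreased luminescence after adding detection reagent.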
# Shiga inhibitor: inhibitors of Shiga toxin in Vero cells. inhibition, % at 38.7 µM. Vero cells, Shiga toxin protein synthesis inhibition reporter. AID 2315. 290,000 compounds, 9.2% hits; in the data active = inhibition mostly above about 28%, no sharp cut-off; inactive = mostly below about 43%; note: 0% is about no effect
# HCMV antiviral: blocks human cytomegalovirus replication; HFF cells, HCMV-luciferase reporter, 72 h; active compounds read low; activity change, negative = inhibition, % at 57.5 µM; 410,000 compounds, 4.5% hits; AID 1259415; in the data active = activity change below about -60%; inconclusive = no clear call, values can overlap the other calls; inactive = above about -39%; note: % is set by controls: 0 for no effect and ±100 for the full control effect
#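 After 16 h attachment at 37C, HFF cells received test compound and HCMV-luciferase (1 PFU/cell); reporter luminescence read 72 h later, data normalized against buffer-only and known inhibitor Salinomycin.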
# Pf growth 96h: inhibits malaria parasite growth, 96 h | 320,000 compounds, 6.9% hits | P. falciparum luciferase reporter growth, 96 h | Potency, µM (top dose mostly 28.7 µM), without a hit: top-dose activity change, negative = inhibition, usual class: inhibitors; note: potency is the fitted concentration of half-maximal effect; % is set by controls: 0 for no effect and ±100 for the full control effect
#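 Two-generation exposure (96 h) targets delayed-death phenotype. Reporter parasites carrying integrated firefly luciferase, in red cells at 2% hematocrit and 0.05% parasitemia final, kept at 37 C, 5% CO2; luminescence loss indicates inhibition.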
# Cycloheximide cs: counter-screen hit for Shiga toxin inhibitors, cycloheximide. cell reporter, cycloheximide protein synthesis inhibition counterscreen. max response, %. 300,000 compounds, 12% hits. AID 2314; in the data active = max response mostly above about 13%, no sharp cut-off; inactive = mostly below about 14%; note: read at 38.3 µM for the half of the compounds with a filed dose; 0% is about no effect
# Active calls of the source: *; i = inactive; ? = inconclusive; . = no result shown; + = active, no number; [ ] = remark or other dose. Unless noted, calls come from the whole dose curve; as a rule, active = well fitted inhibition curve with a large enough effect; inconclusive = small, poorly fitted or top-dose-only effect, or another doubt; inactive = no such curve, though single readings can be large or run the other way.
SMILES,Pf growth 48h,Shiga inhibitor,HCMV antiviral,Pf growth 96h,Cycloheximide cs
COCC1CCCN(C(=O)c2cc(COc3cncc(Cl)c3)on2)C1 (centres undefined),107%,101*,-37,?,41*
CC(=O)Nc1ccc(C(=O)OCc2ccccc2Br)cc1,3%,58*,-10,31%[5.75 µM],27*
COc1ccccc1-c1cc(NC(C)=O)c2ncc(-c3cccc(C(C)=O)c3)n2c1,.,.,-16,.,.
COc1ccc(S(=O)(=O)NCc2nc3nc(C)cc(C)n3n2)cc1,.,.,-2,.,.
COc1ccc2[nH]c(=O)c(CN(c3ccc(C)c(C)c3)S(C)(=O)=O)cc2c1,-21%,-8,4,6.6µM*,-3
CC(/C=C/c1ccccc1F)=N\NC(=O)c1ccc(Cl)cc1,0%,29,-8,?,14*
CC(C)CC(=O)NC(=S)Nc1ccccc1F,22%,27,13,13%,15
Cc1cc(C)c(CN2CCN(C(=O)CC[C@H]3O[C@@H](n4cnc5c(NC(=O)c6ccccc6)ncnc54)[C@H](O)[C@@H]3O)CC2)c(C)c1,.,.,-9,.,.
N#CC1=C(SCC(=O)NC2CC2)NC(=O)C(C#N)C12CCCCC2 (centres undefined),11%,10,-8,.,-1
COc1ccc(Cn2c(C)nc3oc4cc(OC)ccc4c(=O)c3c2=O)cc1,?,-13,-8,?,-8
CCOc1ccc(NC(=O)CCN2C(=O)c3ccccc3C2=O)cc1,6%,12,-15,-14%,1
CCn1nc(C)c(CCN(C)C(=O)Nc2cccc(Cl)c2C)c1C,.,.,31,.,.
COc1cccc(CN2CC(C(=O)N3CCN(C(C)C)CC3)CCC2=O)c1 (centres undefined),-1%,9,5,9%,0
COc1ccc2c(CNCc3cccs3)c(C(=O)O)n(Cc3ccc(F)cc3)c2c1,.,.,-19,.,.
CN(C)c1ccc(NC(=S)c2ccccn2)cc1,-55%,-14,-91*,-20%,-4
Cc1ccc(-c2csc3nc(C)n(N)c(=O)c23)o1,.,47*,29,90%,46*
O=C(CCSc1nc(-c2ccco2)cc(C(F)(F)F)n1)N1CCCc2ccccc21,15µM*,21,-20,.,5
Cc1ccc(S(=O)(=O)Nc2ccc(-n3cnnn3)cc2)cc1,6%,-3,-4,12µM*,-1
Cc1cc(NC(=O)CCC(=O)N(c2ccccc2)C(C(=O)NC2CCCC2)c2ccccc2F)no1 (centres undefined),?,-6,5,?,-8
Cc1ccc2nc(CNC(=O)C3CCC(=O)N(Cc4ccccc4F)C3)cn2c1 (centres undefined),-8%,-4,18,-4%,-1
CC(C(=O)N1CCCc2ccccc21)N1C(=O)c2ccccc2C1=O (centres undefined),11%,8,27,-20%,-5
COC(=O)CSC(C(=O)Nc1ccc(C)c(C)c1)c1ccccc1 (centres undefined),1%,44*,48,0%,19
COCCN(CCOC)Cc1cc(=O)oc2cc(OC)ccc12,.,.,-4,.,.
Cc1cccc(OC2CCN(Cc3nc(CC4CC4)no3)CC2)c1,9%,-9,65,4.7µM*,-3
O=C(CCCN1C(=O)C(c2ccccc2)Oc2cccnc21)NCc1ccccc1F (centres undefined),?,7,-2,2.1µM*,10
SMILES,Pf growth 48h,Shiga inhibitor,HCMV antiviral,Pf growth 96h,Cycloheximide cs
O=C(CCc1ccccc1)c1ccc2c(c1)OCCCO2,?,125*,41,.,69*
O=C1CCC(=O)N1c1ccc(-c2nc3ccccc3s2)cc1,i,62*,21,41%,35*
CC1CCc2c(sc(NC(=O)CSc3ncn[nH]3)c2C#N)C1 (centres undefined),-22%,-19,-66*,-13%,-3
NC(=O)c1ccccc1NC(=O)c1cc(S(=O)(=O)N2CCCCC2)ccc1N1CCOCC1,13µM*,.,-16,6.6µM*,.
COc1ccccc1NS(=O)(=O)c1cccc(C(=O)NC2CCN(Cc3ccccc3)CC2)c1,10µM*,.,.,3.7µM*,.
CCOc1ccc(-n2c(=O)c3sccc3n(CC(=O)Nc3cccc(OC)c3)c2=O)cc1,-26%,-3,+,110%,4
Cc1ccc(S(=O)(=O)N2CCC(C(=O)N3CCC(C(=O)NCc4cccnc4)CC3)CC2)cc1,-25%,-8,22,31%,-3
Cc1csc(NC(=O)C2CCCC2)n1,.,33,75,56%,28*
COc1ccccc1C(=O)N/C(=C/c1ccco1)C(=O)Nc1cccc(C(=O)O)c1,14%,9,-6,374%,-3
O=C(COC(=O)c1ccccn1)NCCc1ccc(Cl)cc1,.,.,-11,.,.
Cn1c(=O)c2c(-c3ccccc3)n3c(c2n(C)c1=O)C(c1ccccc1[N+](=O)[O-])Nc1ccccc1-3 (centres undefined),.,.,-20,.,.
O=C(Nc1ccc(Br)cc1)N1CCc2ccccc2C1,62%,126*,-11,-27%,53*
O=C(c1cccs1)N(CCN1CCCCC1)CC1CCCN(C2CCCC2)C1 (centres undefined),-5%,53*,11,?,36*
COC(=O)c1ccc(NC(=O)C2CCCCC2C(=O)O)cc1 (centres undefined),0%,-4,45,35%,1
COc1ccc(Br)cc1S(=O)(=O)n1ccnc1C,-7%,-7,27,94%,2
O=C(NCc1ccccn1)C(C(=O)c1cccc([N+](=O)[O-])c1)n1cc(Cl)ccc1=O (centres undefined),8%,25,47,41%,12
O=C(c1ccc2c(c1)N(Cc1cccc(Cl)c1)C(=O)c1ccccc1S2(=O)=O)N1CCCCC1,.,.,-73*,.,.
O=C(CSc1n[nH]c(=O)n1Cc1ccco1)Nc1ccccc1,0%,-3,-14,15%,-3
CCc1nc2ccc(C(=O)N3CCN(C(=O)c4ccco4)CC3)cn2c1N(CC)Cc1cccc(Br)c1,.,.,-19,.,.
O=C(c1cc(COc2c(F)cccc2F)on1)N(Cc1ccccc1)CC1CC1,1%,27,-19,-16%,18*
CC(C)Cc1nn2c(=O)cc(COC(=O)c3ccccc3NC(=O)c3cccs3)nc2s1,.,.,-39,.,.
COc1ccc(CNc2cccc3[nH]c(C(F)(F)F)nc23)cc1,1.7µM*,8,-28,21%,-5
CC(=O)Nc1cc2c3ccccc3n(C)c2cc1[N+](=O)[O-],.,.,-14,.,.
Oc1ccc(Nc2nc(-c3ccc(Cl)cc3)cs2)cc1,.,110*,.,.,47*
O=C(CSc1nnc(Cc2ccccc2)o1)Nc1ccccc1,33%,2,?,15%,18
CCOC(=O)c1ccc(N2CCCCC2)c(NS(=O)(=O)c2ccc(C)cc2)c1,2.3µM*,14,-86*,1µM*,10

# High-throughput results from PubChem BioAssay.
